The source of these data is PubChem BioAssay (Tox21).

Records with an inconclusive call do not appear. Entries that show only a call come without a potency. Activity calls are given as the source filed them. Calls come from the whole dose curve; as a rule, active = well fitted activation curve with a large enough effect in the repeat runs; inconclusive = weak or mixed curves; inactive = flat fitted curve, though single readings scatter.

The first test is described as follows: A CellTox Green Cytotoxicity Assay to monitor cytotoxicity in HEK293 cells - 32 hour (AID 1224881). Note: nearly all actives have a fitted effect of over 40% in size. The note with it: CellTox Green fluorescence; series mostly up to 76.8 µM. In outline:
(§1)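 Nonlytic real-time cytotoxicity: HEK293 + CellTox Green reagent plated, 5 h preincubation, pintool compound addition (23 nL in DMSO), 37 C for 40 h, fluorescence measured at successive time points.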
On to `COc1cc(/C=C/c2ccccc2)oc(=O)c1`, for which the Potency entry is “inactive”.
As to `CCCCN(CCCC)CC(O)c1cc(Cl)cc2c1-c1ccc(Cl)cc1/C2=C/c1ccc(Cl)cc1` (centres undefined), the Potency entry is “inactive”.
On to `CC/C=C\CCCCCO`, for which the Potency result is “inactive”.
Same read-out and setting: the value for `OC12N=C(c3ccccc3)SC1Cc1cc(Cl)ccc12` (centres undefined) was “inactive”; that for `C#C[C@]1(OC(C)=O)CC[C@H]2[C@@H]3CCC4=C/C(=N/O)CC[C@@H]4[C@H]3CC[C@@]21CC` was “inactive”.
Regarding `CC(C)=CCNc1ncnc2c1ncn2[C@@H]1O[C@H](CO)[C@@H](O)[C@H]1O`, the Potency entry is “inactive”.
Take `COc1ccc2c(c1)c(CC(=O)OC/C=C(\C)CC/C=C(\C)CCC=C(C)C)c(C)n2C(=O)c1ccc(Cl)cc1`: the Potency result is “inactive”.
Turning to `CCc1oc2ccccc2c1C(=O)c1cc(I)c(O)c(I)c1`, the Potency result is “inactive”.
On the same count and under the same terms, for `[Cl][Pt-2]([Cl])([Cl])[Cl]` the value was “inactive”; for `CCCCC(CC)COC(=O)CCCCC(=O)OCc1ccccc1` (centres undefined), “inactive”; for `O=C1CCc2ccc(OCCCCN3CCN(c4cccc(Cl)c4Cl)CC3)cc2N1`, “inactive”.
On the same count and under the same terms, the value for `O=C(/C=C/c1ccccc1)OC/C=C/c1ccccc1` was “inactive”; that for `O=c1[nH]c(=O)n([C@H]2C[C@H](O)[C@@H](CO)O2)cc1F` was “inactive”; that for `COC(=O)C1=C(C)NC(C)=C(C(=O)OCCN2CCN(C(c3ccccc3)c3ccccc3)CC2)C1c1cccc([N+](=O)[O-])c1` (centres undefined) was “inactive”.

Another test in a line: A CellTox Green Cytotoxicity Assay to monitor cytotoxicity in HepG2 cells - 0 hour (AID 1224882). Note: nearly all actives have a fitted effect of over 35% in size. Note: potency is the fitted concentration of half-maximal effect. The note with it: CellTox Green fluorescence; series mostly up to 76.8 µM. The method in brief:
(§2)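 Read-out is fluorescence of a cyanine dye excluded from live cells that stains DNA of dead HepG2 cells, with signal proportional to cytotoxicity. Plates were read at 0, 8, 16, 24, 32 and 40 h after compound addition.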
Consider `O=C(O)CCN(C1(C(=O)NO)CCCC1)S(=O)(=O)c1ccc(Oc2ccc(F)cc2)cc1`, for which the Potency entry is “inactive”.
On to `C#C[C@]1(OC(C)=O)CC[C@H]2[C@@H]3CCC4=C[C@@H](OC(C)=O)CC[C@@H]4[C@H]3CC[C@@]21C`, for which the Potency entry was “inactive”.
Same read-out and setting: for `Cc1cc(-c2ccc(N=Nc3cc(S(=O)(=O)O)c4ccccc4c3N)c(C)c2)ccc1N=Nc1cc(S(=O)(=O)O)c2ccccc2c1N` the value was “inactive”.
Consider `C=CC(=O)OCCOC(=O)C=C`, for which the Potency result is “inactive”.
In the case of `Cc1ccc(O)c(O)c1`, the Potency result is “inactive”.
In the case of `CCCCCCCCCCC[C@@H](C[C@@H]1OC(=O)[C@H]1CCCCCC)OC(=O)[C@H](CC(C)C)NC=O`, the Potency entry is “inactive”.
For the molecule `COc1cccc(OC)c1C(=O)O`, the Potency entry was “inactive”.
Take `CN(C)[C@@H](CCOc1cccc2ccccc12)c1ccccc1`: the Potency result is “inactive”.
Still for that read-out and setting: for `C[Si](Cl)(c1ccccc1)c1ccccc1` the value was “inactive”; for `OCCN1CCN(CCCN2c3ccccc3Sc3ccc(C(F)(F)F)cc32)CC1`, “inactive”.
With `CC1(C)CCC[C@]2(C)[C@H]3CCO[C@]3(C)CC[C@@H]12`, the Potency result is “inactive”.
Take `CC(N=C(NC#N)Nc1ccncc1)C(C)(C)C` (centres undefined): the Potency entry was “inactive”.
Still for that read-out and setting: for `CC[C@H](C)COC(=O)/C=C/c1ccc(N=Cc2ccc(OC)cc2)cc1` the value was “inactive”.
On the same count and under the same terms, the value for `O=C(O)CN(CCN(CC(=O)O)CC(=O)O)CC(=O)O` was 1.74 µM (active); that for `CCCCCC(C)OC(=O)COc1ccc(Cl)c2cccnc12` (centres undefined) was “inactive”.
Turning to `CCCc1ccc(OCC(=O)N2CCN(C(=O)COc3ccc(CCC)cc3OC)CC2)c(OC)c1`, the Potency result was “inactive”.
As to `Cc1cc(=O)oc2cc(O)cc(O)c12`, the Potency entry was “inactive”.

Another test is described as follows: A CellTox Green Cytotoxicity Assay to monitor cytotoxicity in HepG2 cells - 32 hour (AID 1224883). Note: nearly all actives have a fitted effect of over 50% in size. Note: potency is the fitted concentration of half-maximal effect. The following applies: CellTox Green fluorescence; series mostly up to 76.8 µM. The method in brief: as §2
For the molecule `O=C(O)CCN(C1(C(=O)NO)CCCC1)S(=O)(=O)c1ccc(Oc2ccc(F)cc2)cc1`, the Potency result was “inactive”.
`C#C[C@]1(OC(C)=O)CC[C@H]2[C@@H]3CCC4=C[C@@H](OC(C)=O)CC[C@@H]4[C@H]3CC[C@@]21C`: the Potency result is “inactive”.
In the case of `C/C=C/C=C/COC(=O)C(C)C`, the Potency is 38.9 µM (active).
Consider `CCOC(=O)c1ccc(C2CCC(NC[C@H](O)COc3ccc(O)c(NS(C)(=O)=O)c3)CC2)cc1` (some centres undefined), for which the Potency is 45.2 µM (active).
Take `COc1ccc2c(c1)c(CC(=O)OC/C=C(\C)CC/C=C(\C)CCC=C(C)C)c(C)n2C(=O)c1ccc(Cl)cc1`: the Potency result is “inactive”.
On the same count and under the same terms, the value for `Cc1cc(-c2ccc(N=Nc3cc(S(=O)(=O)O)c4ccccc4c3N)c(C)c2)ccc1N=Nc1cc(S(=O)(=O)O)c2ccccc2c1N` was “inactive”; that for `C=CC(=O)OCCOC(=O)C=C` was “inactive”; that for `Cc1ccc(O)c(O)c1` was “inactive”.
Turning to `CCCCCCCCCCC[C@@H](C[C@@H]1OC(=O)[C@H]1CCCCCC)OC(=O)[C@H](CC(C)C)NC=O`, the Potency is 16.9 µM (active).
For the molecule `COc1cccc(OC)c1C(=O)O`, the Potency entry was “inactive”.
With `C=C(C)C(=O)OCCCCCCCCCC`, the Potency entry is “inactive”.
Regarding `COc1ccc2cc1Oc1ccc(cc1)C[C@H]1c3c(cc4c(c3Oc3cc5c(cc3OC)CCN(C)[C@@H]5C2)OCO4)CCN1C`, the Potency is 23.9 µM (active).
In the case of `OCCN1CCN(CCCN2c3ccccc3Sc3ccc(C(F)(F)F)cc32)CC1`, the Potency was 26.8 µM (active).
As for `CC1(C)CCC[C@]2(C)[C@H]3CCO[C@]3(C)CC[C@@H]12`, the Potency entry was “inactive”.
The same measure, in the same setting: the value for `COc1ccc(NC(=O)CC(C)=O)cc1` was “inactive”; that for `CC(N=C(NC#N)Nc1ccncc1)C(C)(C)C` (centres undefined) was “inactive”; that for `O=C(/C=C/c1ccccc1)OC/C=C/c1ccccc1` was “inactive”.
In the case of `O=C(O)CN(CCN(CC(=O)O)CC(=O)O)CC(=O)O`, the Potency is 1.74 µM (active).
`CCCc1ccc(OCC(=O)N2CCN(C(=O)COc3ccc(CCC)cc3OC)CC2)c(OC)c1`: the Potency was 23.9 µM (active).
In the case of `Cc1cc(=O)oc2cc(O)cc(O)c12`, the Potency entry was “inactive”.

The next test can be described thus: A CellTox Green Cytotoxicity Assay to monitor cytotoxicity in HEK293 cells - 8 hour (AID 1224884). Note: nearly all actives have a fitted effect of over 35% in size. Note: potency is the fitted concentration of half-maximal effect. The note with it: CellTox Green fluorescence; series mostly up to 76.8 µM. The method in brief:
as §1
Consider `O=C(O)CCN(C1(C(=O)NO)CCCC1)S(=O)(=O)c1ccc(Oc2ccc(F)cc2)cc1`, for which the Potency entry is “inactive”.
Regarding `COc1cc(/C=C/c2ccccc2)oc(=O)c1`, the Potency result is “inactive”.
With `CCCCN(CCCC)CC(O)c1cc(Cl)cc2c1-c1ccc(Cl)cc1/C2=C/c1ccc(Cl)cc1` (centres undefined), the Potency entry was “inactive”.
On to `CC/C=C\CCCCCO`, for which the Potency entry was “inactive”.
Regarding `OC12N=C(c3ccccc3)SC1Cc1cc(Cl)ccc12` (centres undefined), the Potency entry is “inactive”.
Turning to `C#C[C@]1(OC(C)=O)CC[C@H]2[C@@H]3CCC4=C[C@@H](OC(C)=O)CC[C@@H]4[C@H]3CC[C@@]21C`, the Potency result is “inactive”.
For the molecule `C/C=C/C=C/COC(=O)C(C)C`, the Potency result was “inactive”.
As to `C#C[C@]1(OC(C)=O)CC[C@H]2[C@@H]3CCC4=C/C(=N/O)CC[C@@H]4[C@H]3CC[C@@]21CC`, the Potency result is “inactive”.
Turning to `CCOC(=O)c1ccc(C2CCC(NC[C@H](O)COc3ccc(O)c(NS(C)(=O)=O)c3)CC2)cc1` (some centres undefined), the Potency result is “inactive”.
For `CC(C)=CCNc1ncnc2c1ncn2[C@@H]1O[C@H](CO)[C@@H](O)[C@H]1O`, the Potency entry was “inactive”.
With `Cc1cc(-c2ccc(N=Nc3cc(S(=O)(=O)O)c4ccccc4c3N)c(C)c2)ccc1N=Nc1cc(S(=O)(=O)O)c2ccccc2c1N`, the Potency entry is “inactive”.
As for `CCc1oc2ccccc2c1C(=O)c1cc(I)c(O)c(I)c1`, the Potency entry is “inactive”.
Take `C=CC(=O)OCCOC(=O)C=C`: the Potency result is “inactive”.
Take `CCCCCCCCCCC[C@@H](C[C@@H]1OC(=O)[C@H]1CCCCCC)OC(=O)[C@H](CC(C)C)NC=O`: the Potency entry was “inactive”.
On to `[Cl][Pt-2]([Cl])([Cl])[Cl]`, for which the Potency entry was “inactive”.
On to `COc1cccc(OC)c1C(=O)O`, for which the Potency entry is “inactive”.
Take `C=C(C)C(=O)OCCCCCCCCCC`: the Potency result was “inactive”.
For the molecule `CN(C)[C@@H](CCOc1cccc2ccccc12)c1ccccc1`, the Potency entry was “inactive”.
Turning to `COc1ccc2cc1Oc1ccc(cc1)C[C@H]1c3c(cc4c(c3Oc3cc5c(cc3OC)CCN(C)[C@@H]5C2)OCO4)CCN1C`, the Potency entry is “inactive”.
Turning to `CCCCC(CC)COC(=O)CCCCC(=O)OCc1ccccc1` (centres undefined), the Potency entry was “inactive”.
As for `C[Si](Cl)(c1ccccc1)c1ccccc1`, the Potency result is “inactive”.
As to `OCCN1CCN(CCCN2c3ccccc3Sc3ccc(C(F)(F)F)cc32)CC1`, the Potency entry is “inactive”.
The same measure, in the same setting: the value for `COc1ccc(NC(=O)CC(C)=O)cc1` was “inactive”.
Turning to `O=C1CCc2ccc(OCCCCN3CCN(c4cccc(Cl)c4Cl)CC3)cc2N1`, the Potency result is “inactive”.
On to `O=C(c1ccc(O)c(O)c1)c1ccc(O)cc1O`, for which the Potency result was “inactive”.
Still for that read-out and setting: the value for `CC(N=C(NC#N)Nc1ccncc1)C(C)(C)C` (centres undefined) was “inactive”; that for `CC[C@H](C)COC(=O)/C=C/c1ccc(N=Cc2ccc(OC)cc2)cc1` was “inactive”; that for `Sc1nc2ccccc2s1` was “inactive”.
For `O=C(O)CN(CCN(CC(=O)O)CC(=O)O)CC(=O)O`, the Potency is 1.96 µM (active).
As to `CCCCCC(C)OC(=O)COc1ccc(Cl)c2cccnc12` (centres undefined), the Potency result is “inactive”.
The same measure, in the same setting: the value for `O=c1[nH]c(=O)n([C@H]2C[C@H](O)[C@@H](CO)O2)cc1F` was “inactive”.
Regarding `Cc1cc(=O)oc2cc(O)cc(O)c12`, the Potency result was “inactive”.
Turning to `COC(=O)C1=C(C)NC(C)=C(C(=O)OCCN2CCN(C(c3ccccc3)c3ccccc3)CC2)C1c1cccc([N+](=O)[O-])c1` (centres undefined), the Potency entry was “inactive”.
